Experimental data taken from PubChem BioAssay (Tox21).
“And” between values parts separate entries of the source, which are not always exact repeats. Equal values may be shown once. Results filed as inconclusive are left out. The source holds several records for some structures; these can differ, active in one and inactive in another. The source made the active and inactive calls. The call rests on the fitted dose curve; in most records, active means well fitted cell-killing curve with a large enough effect in the repeat runs; inconclusive means weak or mixed curves; inactive means no such curve, though single readings can be large or run the other way.

Test: qHTS assay for identifying genotoxic compounds that show differential cytotoxicity against isogenic chicken DT40 cell lines with known DNA damage response pathways - Rad54/Ku70 mutant cell line (AID 743015); further: nearly all actives have a fitted effect of over 60% in size
Conditions: DT40 Rad54/Ku70 mutant viability, CellTiter-Glo, 40 h; series mostly up to 66.8 µM; activity change, negative = cytotoxicity: at the top concentration
Excerpt: National Center for Advancing Translational Sciences [NCATS]
NIH Chemical Genomics Center [NCGC]
U.S. Environmental Protection Agency [EPA]
National Institutes of Environmental Health Sciences [NIEHS]
National Toxicology Program [NTP]
U.S. Food and Drug Administration [FDA]
DNA repair pathways play a critical role in cellular homeostasis by repairing DNA damage induced by endogenous processes and xenobiotics. Isogenic chicken DT40 cell lines deficient in different DNA repair pathways can be used to identify genotoxic compounds and aid in characterizing the nature of the DNA damage induced. Two DNA repair-deficient cell lines with disrupted genes, Rad54/Ku70 or Rev3, were used to screen the Tox21 10K compound library. Possible genotoxicity was based on the presence of a significant increase in cytotoxicity in one or more of the DNA repair-deficient cell lines compared to that observed in the parental DNA repair-proficient cell line. CellTiter Glo viability assay (Promega, Madison, WI) was used to measure cell viability in these cells after compound treatment. This assay includes the data from the Rad54/Ku70 mutant cell line.
Tox21 Assay Protocol Summary:
300 DT40 mutant cells in 5 uL/well were dispensed into white, solid-bottom 1536-well plates using a Multidrop Combi (ThermoFisher Scientific, Waltham, MA) dispenser. After the assay plates were incubated at 37 C/5% CO2 for approximately 0.5 hour, 23 nL of compounds dissolved in DMSO, positive controls or DMSO only was transferred into the assay plate by a pintool work station (Kalypsys, San Diego, CA). The assay plates were incubated at 37 C/5% CO2 for 40 hours. After 5 uL per well of CellTiter-Glo reagent was added into each well of the assay plates, the plates were incubated for 30 min at room temperature and the luminescence intensity of the plates was measured using a ViewLux (PerkinElmer, Shelton, CT) plate reader.
On the % scale 0 is the no-effect control and ±100 the full control effect; potency means the concentration at half of the fitted maximal effect.

SMILES | activity change, negative = cytotoxicity | Potency
CC(C)(C)OO | -0.422% (inactive) | 
O=C(NC(=O)c1c(F)cccc1F)Nc1cc(Cl)c(OC(F)(F)C(F)F)c(Cl)c1 |  | 21.7 µM (active)
CCCCCCCCc1ccc(O)cc1 |  | 25.2 µM (active)
CC(C)OC(=S)S |  | 24.3 µM (active)
C=CC(=O)OCC(COC(=O)C=C)(COC(=O)C=C)COC(=O)C=C |  | 0.686 µM (active)
ClC1=C(Cl)[C@]2(Cl)[C@@H]3[C@@H]4C[C@@H]([C@H]5O[C@@H]45)[C@@H]3[C@@]1(Cl)C2(Cl)Cl |  | 25.8 µM (active)
CC(C)Oc1cccc(NC(=O)c2ccccc2C(F)(F)F)c1 |  | 30.6 µM (active)
CC1(C)CC/C(=C/c2ccc(Cl)cc2)C1(O)Cn1cncn1 (stereo not given) |  | 55.2 µM (active)
CC(C)[C@H](C(=O)O[C@H](C#N)c1cccc(Oc2ccccc2)c1)c1ccc(Cl)cc1 |  | 30.6 µM (active)
Nc1ccc(Sc2ccc(N)cc2)cc1 |  | 62.9 µM (active)
[Hg+2].[I-].[I-] |  | 0.77 µM (active)
c1ccc2cc3c(cc2c1)-c1cccc2cccc-3c12 | 10.7% (inactive) | 
Cc1cc(C(C)(C)c2cc(C)c(O)c(C)c2)cc(C)c1O |  | 26.4 µM (active)
N#CCCC(Br)(C#N)CBr (stereo not given) |  | 7.7 µM (active)
CC(C)CC(C)N (stereo not given) | 2.79% (inactive) | 
CC(=O)/C=C/c1ccc2c(c1)OCO2 |  | 61.4 µM (active)
O=[N+]([O-])c1cc(C(F)(F)F)c(Cl)c([N+](=O)[O-])c1Cl |  | 0.386 µM (active)
Clc1ccc(C(Cl)(Cl)Cl)c(Cl)c1 | 10.4% [at 95.1 µM] (inactive) | 
CC1(C)[C@H](C(=O)O[C@H](C#N)c2cccc(Oc3ccccc3)c2)[C@@H]1/C=C(\Cl)C(F)(F)F |  | 40.1 µM (active)
CC1(C)C(/C=C(\Cl)C(F)(F)F)C1C(=O)OC(C#N)c1cccc(Oc2ccccc2)c1 (stereo not given) | 5.77% [at 95.1 µM] (inactive) | 

SMILES | activity change, negative = cytotoxicity | Potency
CC(=O)[O-].[Tl+] |  | 1.73 µM (active)
O=c1oc2ccccc2c(O)c1Cc1c(O)c2ccccc2oc1=O | -0.114% [at 30.7 µM] (inactive) | 
COc1ccc(/C(=C/C(=O)N2CCOCC2)c2ccc(Cl)cc2)cc1OC |  | 30.6 µM (active)
Clc1ccc(CSC(Cn2ccnc2)c2ccc(Cl)cc2Cl)cc1 (stereo not given) |  | 12.7 µM (active)
CN(C)C(=S)S |  | 1.36 µM (active) and 2.17 µM (active)
Cc1cc(C)cc(OP(=O)(Oc2cc(C)cc(C)c2)Oc2cc(C)cc(C)c2)c1 | -8.32% [at 95.1 µM] (inactive) | 
NNC(=O)c1ccccc1 | -3.29% [at 95.1 µM] (inactive) | 
CC(C)(C)c1cc([N+](=O)[O-])cc(C(C)(C)C)c1O |  | 7.7 µM (active)
CC[C@H]1C[C@@H]2C[C@H]3c4[nH]c5ccc(OC)cc5c4CCN(C2)[C@@H]13 |  | 53.5 µM (active)
O=C1c2ccccc2C(=O)C1C(=O)C(c1ccccc1)c1ccc(Cl)cc1 (stereo not given) |  | 21.7 µM (active)
ClC(Cl)=C(c1ccc(Cl)cc1)c1ccc(Cl)cc1 | 1.04% [at 95.1 µM] (inactive) | 
CCCCCCCCCCCCCC[P+](CCCCCC)(CCCCCC)CCCCCC (tested in a mixture with another compound) |  | 3.06 µM (active)
CCCCCCCCCCCCBr |  | 30.6 µM (active)
FC(Cl)(Cl)Cl | 5.77% (inactive) | 
O=[N+]([O-])O.O=[N+]([O-])O.[Cd] |  | 61.1 µM (active)
Cc1cc(C(F)(C(F)(F)F)C(F)(F)F)ccc1NC(=O)c1cccc(I)c1C(=O)NC(C)(C)CS(C)(=O)=O |  | 30.8 µM (active)
CCCCCCCCCCCCCN1CC(C)OC(C)C1 (stereo not given) |  | 30.6 µM (active)
ClC1=C(Cl)C2(Cl)C3C(Cl)C=CC3C1(Cl)C2(Cl)Cl (stereo not given) |  | 68.6 µM (active)
Oc1ccc(C(c2ccc(O)cc2)(C(F)(F)F)C(F)(F)F)cc1 |  | inactive and 48.6 µM (active)
CC(Cc1ccc(C(C)(C)C)cc1)CN1C[C@@H](C)O[C@@H](C)C1 (stereo not given in full) |  | 4.86 µM (active)
